SMILES strings stand for the structures. Values joined by “and” are separate entries in the source; they are usually repeats but may differ in a detail not shown here. Identical values can stand only once. Values without a mark were called inactive. Records with an inconclusive call do not appear. A call without a number means that no potency is given here. Active and inactive are the calls of the source. The call rests on the fitted dose curve.

Sequence of Acetylcholinesterase (Homo sapiens) (P22303 whole entry, looked up): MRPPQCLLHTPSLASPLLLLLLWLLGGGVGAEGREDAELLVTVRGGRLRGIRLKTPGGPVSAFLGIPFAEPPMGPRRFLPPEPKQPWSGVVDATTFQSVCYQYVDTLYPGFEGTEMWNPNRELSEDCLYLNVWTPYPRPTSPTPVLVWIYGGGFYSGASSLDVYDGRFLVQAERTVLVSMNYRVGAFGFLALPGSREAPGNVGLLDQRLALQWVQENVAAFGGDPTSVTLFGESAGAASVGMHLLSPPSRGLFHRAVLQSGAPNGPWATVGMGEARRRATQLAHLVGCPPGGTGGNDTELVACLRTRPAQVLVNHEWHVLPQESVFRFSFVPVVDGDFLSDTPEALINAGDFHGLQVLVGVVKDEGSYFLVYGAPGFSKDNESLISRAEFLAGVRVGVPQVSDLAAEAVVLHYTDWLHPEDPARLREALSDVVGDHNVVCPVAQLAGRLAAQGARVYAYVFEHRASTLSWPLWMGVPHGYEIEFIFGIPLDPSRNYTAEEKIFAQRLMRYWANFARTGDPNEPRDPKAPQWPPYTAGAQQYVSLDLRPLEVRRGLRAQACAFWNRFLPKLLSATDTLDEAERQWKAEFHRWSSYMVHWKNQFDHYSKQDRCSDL

One assay concerns the target Acetylcholinesterase (Homo sapiens) (UniProt P22303). Nature of the assay: Acetylcholinesterase (AChE) small molecule antagonists: colormetric cell-based qHTS assay (AID 1347395). Further: nearly all actives have a fitted effect of over 30% in size. Conditions: SH-SY5Y cells AChE activity, colorimetric (Ellman); series mostly up to 115 µM. The method in brief: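 Cells (SH-SY5Y, 2,000 per well) are seeded and left overnight at 37 C. Compound is added for 30 min, then DTNB and acetylthiocholine for a further 90 min at 37 C before absorbance-based thiocholine detection.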
(In general: qHTS replaces the single test concentration by a dilution series.)
In the case of `Nc1ccc(S(=O)(=O)O)cc1`, the Potency entry is “inactive”.
Same read-out and setting: in the case of `Oc1c(Cl)cc(Cl)cc1Sc1cc(Cl)cc(Cl)c1O` it was “inactive”; in that of `O=C(O)Cc1c[nH]c2ccccc12`, “inactive”; in that of `c1ccc2[nH]c(-c3cscn3)nc2c1`, “inactive”.
Still for that read-out and setting: in the case of `O=C(O)CC(=O)C(=O)O` it was “inactive”; in that of `Cc1cccc(Oc2ccccc2)c1`, “inactive”.
Regarding `O=c1[nH]c(=O)n([C@H]2C[C@H](O)[C@@H](CO)O2)cc1F`, the Potency result was “inactive”.
For the molecule `Cc1ccc(O)c(C(=O)c2ccccc2)c1`, the Potency result was “inactive”.
In the case of `CCC(=O)OC`, the Potency result is “inactive”.
Consider `CCCCCCCCCCCCOCCO`, for which the Potency result is “inactive”.
As for `CN1Cc2c(N)cccc2C(c2ccccc2)C1` (stereo not given), the Potency result is “inactive”.
On the same count and under the same terms, in the case of `CC1(C)O[C@H]2CC(=O)OC[C@]23[C@H]2CC[C@@]4(C)[C@H](c5ccoc5)OC(=O)[C@H]5O[C@]54[C@]2(C)C(=O)C[C@@H]13` it was “inactive”.
Take `CO[C@@]1(NC(=O)C(C(=O)O)c2ccc(O)cc2)C(=O)N2C(C(=O)O)=C(CSc3nnnn3C)CO[C@@H]21` (stereo not given in full): the Potency entry was “inactive”.
The same measure, in the same setting: for `Oc1c(Cl)cc(Cl)c(Cl)c1Cl` the value was “inactive”.
Take `O=C1CCCCC1C1CCCCC1` (stereo not given): the Potency entry was “inactive”.
Still for that read-out and setting: for `O=C(c1ccccc1O)c1ccccc1O` the value was “inactive”; for `O=C(c1ccc(O)cc1)c1ccc(Cl)cc1`, “inactive”.
The same measure, in the same setting: for `CC(=O)OCC(=O)[C@@]1(O)CC[C@H]2[C@@H]3CCC4=CC(=O)CC[C@]4(C)[C@H]3C(=O)C[C@@]21C` the value was “inactive”.
Take `Nc1ccc(/C=C/c2ccc(N)cc2S(=O)(=O)O)c(S(=O)(=O)O)c1`: the activity, negative = inhibition was -0.352% [at 0.435 µM].
On to `CCn1c2ccccc2c2cc([N+](=O)[O-])ccc21`, for which the Potency entry was “inactive”.
Take `c1ccc2sc(SSN3CCOCC3)nc2c1`: the Potency entry is “inactive”.
For the molecule `C=C[Si]1(C)O[Si](C)(C=C)O[Si](C)(C=C)O[Si](C)(C=C)O1` (stereo not given), the Potency entry is “inactive”.
`CCO[Si](CCCCl)(OCC)OCC`: the Potency entry was “inactive”.
`CCN(CC)C(=O)c1cccc(C)c1`: the Potency entry was “inactive”.
Same read-out and setting: in the case of `CCc1ccc(CCOc2ccc(CC3SC(=O)NC3=O)cc2)nc1` (stereo not given) it was “inactive”; in that of `COc1cc(NS(=O)(=O)c2ccc(N)cc2)nc(OC)n1`, “inactive”.
With `Cc1oc(C)c(C(=O)Nc2ccccc2)c1C`, the Potency entry was “inactive”.
Take `CN(C)c1cc(NC(=O)CNC(C)(C)C)c(O)c2c1C[C@H]1C[C@H]3[C@H](N(C)C)C(=O)C(C(N)=O)=C(O)[C@@]3(O)C(=O)C1=C2O`: the Potency entry was “inactive”.
As to `O=Cc1cccc([N+](=O)[O-])c1`, the Potency entry was “inactive”.
Same read-out and setting: in the case of `O=[N+]([O-])c1ccccc1Nc1ccccc1` it was “inactive”.
Still for that read-out and setting: in the case of `CC(C)(C)c1nnc(NS(=O)(=O)c2ccccc2)s1` it was “inactive”; in that of `C1COCO1`, “inactive”; in that of `O=C(O)c1cccc(C(=O)O)n1`, “inactive”.
The same measure, in the same setting: for `COS(=O)(=O)O` the value was “inactive”; for `CCc1oc2ccccc2c1C(=O)c1cc(Br)c(O)c(Br)c1`, “inactive”.
In the case of `CC(Cl)COP(=O)(OCC(C)Cl)OCC(C)Cl` (stereo not given), the Potency result is “inactive”.
Consider `CC1(C)CC(OC(=O)CCCCCCCCC(=O)OC2CC(C)(C)NC(C)(C)C2)CC(C)(C)N1`, for which the activity, negative = inhibition is -3.47% [at 23.6 µM].
For the molecule `COc1cc2ncnc(Nc3cccc(Cl)c3)c2cc1OC`, the activity, negative = inhibition is 5.54% [at 23.6 µM].
In the case of `CC(C)Nc1cccnc1N1CCN(C(=O)c2cc3cc(NS(C)(=O)=O)ccc3[nH]2)CC1`, the Potency result is “inactive”.
On to `CCOC(=O)Cn1c(=O)sc2cccc(Cl)c21`, for which the Potency result was “inactive”.

For a further assay the target is unchanged. Description: Acetylcholinesterase (AChE) small molecule antagonists: enzyme-based qHTS assay (AID 1347397). Further: nearly all actives have a fitted effect of over 55% in size. Further: potency means the concentration at half of the fitted maximal effect. Conditions: Potency: AChE enzyme activity inhibition; outcome: AChE enzyme activity inhibition; series mostly up to 115 µM. The method in brief: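 Compound or DMSO vehicle was pin-transferred onto recombinant human AChE (50 mU/mL as dispensed) and left 30 min at room temperature. Acetylthiocholine with DTNB then started the reaction, read colorimetrically 10 min later.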
Regarding `Nc1ccc(S(=O)(=O)O)cc1`, the Potency result is “inactive”.
In the case of `Oc1c(Cl)cc(Cl)cc1Sc1cc(Cl)cc(Cl)c1O`, the Potency was 40 µM (active) and 72.2 µM (active) and 56.4 µM (active).
Take `O=C(O)Cc1c[nH]c2ccccc12`: the Potency entry was “inactive”.
Take `c1ccc2[nH]c(-c3cscn3)nc2c1`: the Potency result was “inactive”.
On to `O=C(O)CC(=O)C(=O)O`, for which the Potency result is “inactive”.
On the same count and under the same terms, in the case of `Cc1cccc(Oc2ccccc2)c1` it was “inactive”.
`O=c1[nH]c(=O)n([C@H]2C[C@H](O)[C@@H](CO)O2)cc1F`: the Potency result is “inactive”.
For `Cc1ccc(O)c(C(=O)c2ccccc2)c1`, the Potency result is “inactive”.
For `CCC(=O)OC`, the Potency result was “inactive”.
For `CCCCCCCCCCCCOCCO`, the Potency entry is “inactive”.
Turning to `CN1Cc2c(N)cccc2C(c2ccccc2)C1` (stereo not given), the Potency result was “inactive”.
Same read-out and setting: for `CC1(C)O[C@H]2CC(=O)OC[C@]23[C@H]2CC[C@@]4(C)[C@H](c5ccoc5)OC(=O)[C@H]5O[C@]54[C@]2(C)C(=O)C[C@@H]13` the value was “inactive”; for `CO[C@@]1(NC(=O)C(C(=O)O)c2ccc(O)cc2)C(=O)N2C(C(=O)O)=C(CSc3nnnn3C)CO[C@@H]21` (stereo not given in full), “inactive”.
As for `Oc1c(Cl)cc(Cl)c(Cl)c1Cl`, the Potency entry was “inactive”.
As to `O=C1CCCCC1C1CCCCC1` (stereo not given), the Potency entry was “inactive”.
For `O=C(c1ccccc1O)c1ccccc1O`, the Potency result was “inactive”.
With `O=C(c1ccc(O)cc1)c1ccc(Cl)cc1`, the Potency entry was “inactive”.
`CC(=O)OCC(=O)[C@@]1(O)CC[C@H]2[C@@H]3CCC4=CC(=O)CC[C@]4(C)[C@H]3C(=O)C[C@@]21C`: the Potency entry is “inactive”.
For the molecule `Nc1ccc(/C=C/c2ccc(N)cc2S(=O)(=O)O)c(S(=O)(=O)O)c1`, the activity change, negative = inhibition was -0.809% [at 0.435 µM].
In the case of `CCn1c2ccccc2c2cc([N+](=O)[O-])ccc21`, the Potency entry was “inactive”.
As to `c1ccc2sc(SSN3CCOCC3)nc2c1`, the Potency result was “inactive”.
Same read-out and setting: for `C=C[Si]1(C)O[Si](C)(C=C)O[Si](C)(C=C)O[Si](C)(C=C)O1` (stereo not given) the value was “inactive”; for `CCO[Si](CCCCl)(OCC)OCC`, “inactive”; for `CCN(CC)C(=O)c1cccc(C)c1`, “inactive”.
Still for that read-out and setting: for `CCc1ccc(CCOc2ccc(CC3SC(=O)NC3=O)cc2)nc1` (stereo not given) the value was “inactive”; for `COc1cc(NS(=O)(=O)c2ccc(N)cc2)nc(OC)n1`, “inactive”; for `Cc1oc(C)c(C(=O)Nc2ccccc2)c1C`, “inactive”.
Consider `CN(C)c1cc(NC(=O)CNC(C)(C)C)c(O)c2c1C[C@H]1C[C@H]3[C@H](N(C)C)C(=O)C(C(N)=O)=C(O)[C@@]3(O)C(=O)C1=C2O`, for which the Potency entry is “inactive”.
For the molecule `O=Cc1cccc([N+](=O)[O-])c1`, the Potency result was “inactive”.
In the case of `O=[N+]([O-])c1ccccc1Nc1ccccc1`, the Potency result is “inactive”.
As to `CC(C)(C)c1nnc(NS(=O)(=O)c2ccccc2)s1`, the Potency entry is “inactive”.
`C1COCO1`: the Potency result is “inactive”.
The same measure, in the same setting: for `O=C(O)c1cccc(C(=O)O)n1` the value was “inactive”; for `COS(=O)(=O)O`, “inactive”; for `CCc1oc2ccccc2c1C(=O)c1cc(Br)c(O)c(Br)c1`, “inactive”.
With `CC(Cl)COP(=O)(OCC(C)Cl)OCC(C)Cl` (stereo not given), the Potency entry was “inactive”.
As to `CC1(C)CC(OC(=O)CCCCCCCCC(=O)OC2CC(C)(C)NC(C)(C)C2)CC(C)(C)N1`, the activity change, negative = inhibition is 1.77% [at 23.6 µM].
On the same count and under the same terms, in the case of `COc1cc2ncnc(Nc3cccc(Cl)c3)c2cc1OC` it was -0.138% [at 23.6 µM].
For the molecule `CC(C)Nc1cccnc1N1CCN(C(=O)c2cc3cc(NS(C)(=O)=O)ccc3[nH]2)CC1`, the Potency result is “inactive”.
Still for that read-out and setting: for `CCOC(=O)Cn1c(=O)sc2cccc(Cl)c21` the value was “inactive”.
